Our source for the growth inhibition values is PubChem BioAssay (NCI).

The panel holds about 79,000 compounds, 15% with a hit somewhere; the sample as a whole holds those more often. Unmarked numbers belong to inactive results. The source made the active and inactive calls. Cut-off read from the data, not from the text of the source: active = growth inhibition above about 70%; inactive = the rest.

Experiment [1] is described as follows: NCI Yeast Anticancer Drug Screen. Data for the rad50 strain (AID 155).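 Note: 0% = growth of vehicle-only cultures of the same strain.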 The settings on record: S. cerevisiae rad50 strain growth inhibition; at 50.0 µM; active compounds read high. An outline of the steps:
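Genetically altered yeast (DNA repair pathway); compound treatment; growth inhibition vs vehicle ctrl.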

Experiment [2] can be described thus: NCI Yeast Anticancer Drug Screen. Data for the mec2-1 strain (AID 157). As to conditions: S. cerevisiae mec2-1 strain, at 50.0 µM, active compounds read high. An outline of the steps: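 Yeast mec2-1 mutant treated with compound. Readout: growth inhibition vs vehicle controls.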
Experiment [3] in a line: NCI Yeast Anticancer Drug Screen. Data for the sgs1 mgt1 strain (AID 161).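 Note: 0% = growth of cultures given vehicle only.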 The settings on record: S. cerevisiae sgs1 mgt1 strain, at 50.0 µM, active compounds read high. An outline of the steps:
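Genetically altered yeast, compound exposure, growth inhibition relative to vehicle.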

Experiment [4] is described as follows: NCI Yeast Anticancer Drug Screen. Data for the cln2 rad14 strain (AID 165).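 Note: 0% = growth equal to vehicle treated cultures.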 The settings on record: S. cerevisiae cln2 rad14 strain, at 50.0 µM, active compounds read high. An outline of the steps: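 cln2 rad14 yeast strain; compound exposure; growth inhibition read vs vehicle controls.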
Experiment [5] in a line: NCI Yeast Anticancer Drug Screen. Data for the bub3 strain (AID 167). The settings on record: S. cerevisiae bub3 mutant strain, at 50.0 µM, active compounds read high. An outline of the steps: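 Yeast carrying a defined mutation is treated with each compound, and growth is compared with that of vehicle-exposed cells to give inhibition.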
Experiment [6] can be described thus: NCI Yeast Anticancer Drug Screen. Data for the mlh1 rad18 strain (AID 175). The settings on record: S. cerevisiae mlh1 rad18 strain growth inhibition; at 50.0 µM; active compounds read high. An outline of the steps:
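Yeast w/ defined DNA-repair lesions; compound exposure; growth vs vehicle controls → % inhibition.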

Consider `CN(C)CCC(O)c1c[nH]c2ccccc12` (stereo not given), for which the growth inhibition is 6% in experiment [1]; 1% in experiment [2]; -4.1% in experiment [3]; -5.15% in experiment [4]; 1.15% in experiment [5]; 1.15% in experiment [6].
On to `C=C1C(=O)OC2CC3(C)OC3CC/C(C)=C/C(OC(C)=O)C12` (stereo not given), for which the growth inhibition in experiment [1] is 27.1%; in experiment [2] it was 37.4%; in experiment [3], 29.6%; in experiment [4], 21.1%; in experiment [5], 45.1%; in experiment [6] it was 38%.
Consider `COC1/C=C/C=C(/C)Cc2cc(O)c(Cl)c(c2)N(C)C(=O)CC(OC(=O)C(C)C)C2(C)OC2C(C)C2CC1(O)NC(=O)O2` (stereo not given), for which the growth inhibition is -9.05% in experiment [1]; -11.2% in experiment [2]; -15.8% in experiment [3]; -9.15% in experiment [4]; -6.2% in experiment [5]; -53% in experiment [6].
`Cc1nnc2n1-c1ccccc1C(=S)N1CSCC21` (stereo not given): the growth inhibition in experiment [1] was -22%; in experiment [2], -0.25%; in experiment [3], -24.7%; in experiment [4] it was 8.15%; in experiment [5], -6.7%; in experiment [6], -0.45%.
In the case of `CO[As](OC)c1ccc(N=Nc2ccc(N(C)C)cc2)cc1`, the growth inhibition in experiment [1] is 98.4% (active); in experiment [2] it was 99.2% (active); in experiment [3], 98.9% (active); in experiment [4] it was 98.6% (active); in experiment [5], 99% (active); in experiment [6] it was 99.2% (active).
On to `CNP1(NC)=NP(N(C)C)(N(C)C)=NP(N(C)C)(N(C)C)=N1`, for which the growth inhibition in experiment [1] is -15.9%; in experiment [2] it was 0.45%; in experiment [3], -3%; in experiment [4] it was -19.4%; in experiment [5] it was 11.6%; in experiment [6], 13.2%.
For the molecule `COc1cc([C@@H]2c3cc(O)c(OC)cc3C[C@H]3C(=O)OC[C@@H]23)ccc1O`, the growth inhibition in experiment [1] is 20.1%; in experiment [2], -13.7%; in experiment [3], 26.2%; in experiment [4], 10.3%; in experiment [5], 25.3%; in experiment [6] it was -1.6%.
Take `CC(NC1=NCCO1)c1ccccc1Cl` (stereo not given): the growth inhibition in experiment [1] was -8.85%; in experiment [2] it was -29%; in experiment [3] it was 5.45%; in experiment [4], -27.9%; in experiment [5], -12.9%; in experiment [6] it was -48%.
With `CP(C)C.[Ag][I]`, the growth inhibition in experiment [1] is -26.4%; in experiment [2], -7.85%; in experiment [3], -0.15%; in experiment [4], -41.2%; in experiment [5] it was -9.3%; in experiment [6], -2.4%.
As to `Cc1ccc(Cl)c([N+](=O)[O-])c1`, the growth inhibition in experiment [1] was -23.7%; in experiment [2] it was -52.5%; in experiment [3], -30.4%; in experiment [4] it was -3.25%; in experiment [5], -20.1%; in experiment [6] it was -9.75%.
In the case of `CCCC(C)OP(=O)(OCC)OCC` (stereo not given), the growth inhibition in experiment [1] was 2.2%; in experiment [2] it was -2.7%; in experiment [3], -5.35%; in experiment [4], -48.4%; in experiment [5], 14.4%; in experiment [6] it was -3.5%.
Consider `[N-]=[N+]=NC1(C(=O)O)CCCC1`, for which the growth inhibition in experiment [1] is 0.95%; in experiment [2], -6.85%; in experiment [3] it was -15.4%; in experiment [4], -14.2%; in experiment [5] it was -5.75%; in experiment [6] it was -34.8%.
`ClCCN(CCCl)c1ccc(N=Cc2ccccc2)cc1`: the growth inhibition in experiment [1] was 24.9%; in experiment [2] it was 17%; in experiment [3] it was 7.35%; in experiment [4], 4.3%; in experiment [5], 19.4%; in experiment [6] it was 44.6%.
As for `CN1CCc2ccc(O)cc2C1`, the growth inhibition in experiment [1] was 16.3%; in experiment [2], 5.6%; in experiment [3], 3.95%; in experiment [4] it was -7.5%; in experiment [5], 15.7%; in experiment [6] it was 10.6%.
Regarding `CC(=O)OC1OC(CS[As](C)CCO)C(OC(C)=O)C(OC(C)=O)C1OC(C)=O` (stereo not given), the growth inhibition in experiment [1] is 12.8%; in experiment [2], -16.9%; in experiment [3] it was -15.3%; in experiment [4], -8%; in experiment [5] it was -0.85%; in experiment [6], -9.55%.
As to `O=C(CCl)N(CCO)CCO`, the growth inhibition was -0.85% in experiment [1]; 1.5% in experiment [2]; -2.4% in experiment [3]; -30.7% in experiment [4]; 6.3% in experiment [5]; 0.95% in experiment [6].
Regarding `[Cu+2].[O-]c1ccc2ccccc2c1N=Nc1ccccc1.[O-]c1ccc2ccccc2c1N=Nc1ccccc1`, the growth inhibition in experiment [1] is -70.1%; in experiment [2] it was -13.1%; in experiment [3], -13.1%; in experiment [4], -15.9%; in experiment [5], 2.4%; in experiment [6] it was -12.2%.
Regarding `CCOP(=O)(N=S=O)OCC`, the growth inhibition in experiment [1] was 5.75%; in experiment [2] it was -13.5%; in experiment [3] it was -4.05%; in experiment [4] it was -28.2%; in experiment [5] it was 7.95%; in experiment [6], -2.2%.
`O=C(/C=C/c1ccccc1)Nc1ccc(Cl)cc1C(=O)c1ccccc1`: the growth inhibition is -2.6% in experiment [1]; 14.8% in experiment [2]; 7.6% in experiment [3]; -6.6% in experiment [4]; 40.4% in experiment [5]; 20.4% in experiment [6].
Turning to `CCC1(C(C)c2ccccc2)C(=O)NC(=O)NC1=O` (stereo not given), the growth inhibition in experiment [1] was 0%; in experiment [2], 6.1%; in experiment [3] it was 1.8%; in experiment [4], 46.1%; in experiment [5] it was 16.6%; in experiment [6] it was -3.55%.
